# Experimental data taken from PubChem BioAssay (NCI).
# The panel holds about 83,000 compounds, 20% with a hit somewhere; the sample as a whole holds those more often.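 48-hour exposure, single concentration, 96-well plates; percent growth endpoint where 0 means no net growth. Active: below 10.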 Calls of active or inactive are those of the source.
# System: MALME-3M melanoma
# Assay: NCI-60 one-dose screen, 48 h (100 = growth as untreated, 0 = no growth, -100 = all killed)
# Conditions: 10 µM unless noted
row,Structure (SMILES),growth
1,CCC1CCc2nc3sc(C(=O)Nc4ccccc4F)c(N)c3cc2C1 (stereo unspecified),48.7% (inactive)
2,Cc1nn(-c2ccc(Cl)cc2)c(=O)n1CCOc1ccccc1Cl,103% (inactive)
3,COc1cc(/C=C2\CCCC3=C2NC(C)=NC3c2cc(OC)c(OC)c(OC)c2)cc(OC)c1OC (stereo unspecified),30.2% (inactive)
4,c1ccc([P+](CCC[P+](c2ccccc2)(c2ccccc2)c2ccccc2)(c2ccccc2)c2ccccc2)cc1,65.6% (inactive)
5,CC1=C(C#N)C(C)(C)C(C#N)=C(C)N1,109% (inactive)
6,COc1cc(C(=O)OCCCCCCCCCCC[P+](c2ccccc2)(c2ccccc2)c2ccccc2)ccc1O,-77.4% (active)
7,Nc1c(C(=O)Nc2ccccc2)sc2nc3c(cc12)CCCCC3,-5.3% (active)
8,COc1cccc(C2CC(=O)Nc3c2c(C)nn3-c2nc3ccccc3[nH]2)c1OC (stereo unspecified),52.3% (inactive)
9,COc1cc(C(=O)/C=C/c2cc(C(=O)c3cc(OC)c(OC)c(OC)c3)ccc2OC)ccc1N,-36.1% (active)
10,COc1ccc(NC(=O)c2cc3ccccc3nc2Nc2cc(OC)c(OC)c(OC)c2)cc1,132% (inactive)
11,O=S(=O)(O)CCl,102% (inactive)
12,O=C(CN1CCOCC1)Nc1ccc(-c2nc3ccccc3s2)cc1,117% (inactive)
13,COc1cc(/C=C\c2cc(OC)c(OC)c(OC)c2)cc(N/C=C\C(=O)c2c[nH]c3ccccc23)c1OC,-58.2% (active)
14,CC(C)C[C@H](NC(=O)[C@@H](Cc1ccccc1)n1ccc(Nc2ccccc2)cc1=O)B(O)O,-39.1% (active)
15,Cc1ccc2c(c1)C(=O)C(c1c(-c3[nH]c(=O)c4ccc(C)cc4c3O)c(O)c3ccccc3c1O)=NC2=O,-39.1% (active)
16,C=CCn1c(C)nc2ccc(Nc3nc(Nc4ccc(F)cc4)nc4ccccc34)cc21,74.5% (inactive)
17,COc1ccccc1CNCCCN1C(=O)c2ccc3c4c(ccc(c24)C1=O)C(=O)N(CCCNCCCCNCCCCN)C3=O,-83.9% (active)
18,COc1ccc2c(c1)C(=O)/C(=C/c1ccc(O)cc1)O2,71.2% (inactive)
19,COc1ccc(-c2cn[nH]c2-c2cc(OC)c3c(c2)OCO3)cc1,30.9% (inactive)

row,Structure (SMILES),growth
1,CCCCCCCCCCCCNC(=S)N/N=C/c1ccc(Cl)c(Cl)c1,113% (inactive)
2,O=C1Nc2ccc(Br)cc2C1=N/C=c1\[nH]c(=O)/c(=C/c2ccc(Cl)cc2)s1,93.6% (inactive)
3,O=C(CNc1c(Cl)cccc1Cl)Nc1ccc(-c2nc3ccccc3s2)cc1,-50% (active)
4,CCn1c(=O)c2c(=O)c3c4c(oc3oc2c2ccccc21)C(=O)c1ccccc1C4=O,113% (inactive)
5,CN1CCN(c2ccc3cc(-c4nc5ccccc5[nH]4)c(=O)oc3c2)CC1,90.4% (inactive)
6,COc1ccc(OC)c(C(=O)c2oc3ccc(Br)cc3c2N)c1,35.2% (inactive)
7,Cc1ccc(Cn2c(-c3nonc3N)nc3ccccc32)cc1,81.6% (inactive)
8,Cc1ccc(S(=O)(=O)NCCCNc2nccc(-c3c(-c4ccccc4)nc4sccn34)n2)cc1,99.3% (inactive)
9,COC1=CC(c2ccc[nH]2)=N/C1=C\c1[nH]c(C)c(C(=O)CCCCC(=O)Oc2ccc3c(c2)CCC2C3CC[C@]3(C)[C@@H](O)CC[C@@H]23)c1C (stereo partly specified),80.1% (inactive)
10,Cc1cccc(NC(=O)c2sc3nc4c(cc3c2N)CCC4)c1C,45.5% (inactive)
11,Nc1c(C(=O)Nc2c(Cl)cccc2Cl)sc2nc3c(cc12)CCCCC3,61.5% (inactive)
12,COc1cc(OC)c(C(=O)/C=C/c2ccc(C(F)(F)F)cc2)c(OC)c1,75.3% (inactive)
13,Cn1c(-c2nonc2NC(=O)c2ccc(F)cc2)nc2ccccc21,123% (inactive)
14,CCOC(=O)C1=C(CSC(=S)N(C2CCCCC2)C2CCCCC2)N(C)C(=O)NC1c1ccccc1 (stereo unspecified),71.8% (inactive)
15,COC12CC(=O)C(C(C)=O)=C(O)C1(C)c1c(O)c(C)c(O)c(C(C)=O)c1O2 (stereo unspecified),90.7% (inactive)
16,COc1ccc(C2=CC(c3ccc(Oc4ccnc5cc(Cl)ccc45)c(OC)c3)c3c(nc(OC)[nH]c3=O)N2)cc1 (stereo unspecified),78.5% (inactive)
17,COc1ccc(Cn2cc(COc3cc(/C=C/C(=O)c4cc(OC)c(OC)c(OC)c4)ccc3OC)nn2)cc1,101% (inactive)
18,O=C(Nc1ccc(OCc2nnc(-c3ccc(Cl)cc3)o2)c(F)c1)Nc1ccc(Cl)c(Cl)c1,33.4% (inactive)
19,O=C(CNc1ccc(Cl)cc1)Nc1ccc(-c2nc3ccccc3s2)cc1,-30.5% (active)

# System: MDA-MB-231 breast
# Assay: as above
# Conditions: 10 µM unless noted
row,Structure (SMILES),growth
1,CCC1CCc2nc3sc(C(=O)Nc4ccccc4F)c(N)c3cc2C1 (stereo unspecified),69.9% (inactive)
2,Cc1nn(-c2ccc(Cl)cc2)c(=O)n1CCOc1ccccc1Cl,89.6% (inactive)
3,COc1cc(/C=C2\CCCC3=C2NC(C)=NC3c2cc(OC)c(OC)c(OC)c2)cc(OC)c1OC (stereo unspecified),13% (inactive)
4,c1ccc([P+](CCC[P+](c2ccccc2)(c2ccccc2)c2ccccc2)(c2ccccc2)c2ccccc2)cc1,93.7% (inactive)
5,CC1=C(C#N)C(C)(C)C(C#N)=C(C)N1,104% (inactive)
6,COc1cc(C(=O)OCCCCCCCCCCC[P+](c2ccccc2)(c2ccccc2)c2ccccc2)ccc1O,-69.4% (active)
7,Nc1c(C(=O)Nc2ccccc2)sc2nc3c(cc12)CCCCC3,22.2% (inactive)
8,COc1cccc(C2CC(=O)Nc3c2c(C)nn3-c2nc3ccccc3[nH]2)c1OC (stereo unspecified),82.1% (inactive)
9,COc1cc(C(=O)/C=C/c2cc(C(=O)c3cc(OC)c(OC)c(OC)c3)ccc2OC)ccc1N,23.1% (inactive)
10,COc1ccc(NC(=O)c2cc3ccccc3nc2Nc2cc(OC)c(OC)c(OC)c2)cc1,54.1% (inactive)
11,O=S(=O)(O)CCl,108% (inactive)
12,O=C(CN1CCOCC1)Nc1ccc(-c2nc3ccccc3s2)cc1,96.8% (inactive)
13,COc1cc(/C=C\c2cc(OC)c(OC)c(OC)c2)cc(N/C=C\C(=O)c2c[nH]c3ccccc23)c1OC,-12% (active)
14,CC(C)C[C@H](NC(=O)[C@@H](Cc1ccccc1)n1ccc(Nc2ccccc2)cc1=O)B(O)O,-24.8% (active)
15,Cc1ccc2c(c1)C(=O)C(c1c(-c3[nH]c(=O)c4ccc(C)cc4c3O)c(O)c3ccccc3c1O)=NC2=O,-6.31% (active)
16,C=CCn1c(C)nc2ccc(Nc3nc(Nc4ccc(F)cc4)nc4ccccc34)cc21,73.8% (inactive)
17,COc1ccccc1CNCCCN1C(=O)c2ccc3c4c(ccc(c24)C1=O)C(=O)N(CCCNCCCCNCCCCN)C3=O,8.05% (active)
18,COc1ccc2c(c1)C(=O)/C(=C/c1ccc(O)cc1)O2,78.5% (inactive)
19,COc1ccc(-c2cn[nH]c2-c2cc(OC)c3c(c2)OCO3)cc1,11% (inactive)

row,Structure (SMILES),growth
1,CCCCCCCCCCCCNC(=S)N/N=C/c1ccc(Cl)c(Cl)c1,104% (inactive)
2,O=C1Nc2ccc(Br)cc2C1=N/C=c1\[nH]c(=O)/c(=C/c2ccc(Cl)cc2)s1,88.6% (inactive)
3,O=C(CNc1c(Cl)cccc1Cl)Nc1ccc(-c2nc3ccccc3s2)cc1,56.9% (inactive)
4,CCn1c(=O)c2c(=O)c3c4c(oc3oc2c2ccccc21)C(=O)c1ccccc1C4=O,6.33% (active)
5,CN1CCN(c2ccc3cc(-c4nc5ccccc5[nH]4)c(=O)oc3c2)CC1,80.2% (inactive)
6,COc1ccc(OC)c(C(=O)c2oc3ccc(Br)cc3c2N)c1,29.8% (inactive)
7,Cc1ccc(Cn2c(-c3nonc3N)nc3ccccc32)cc1,83.5% (inactive)
8,Cc1ccc(S(=O)(=O)NCCCNc2nccc(-c3c(-c4ccccc4)nc4sccn34)n2)cc1,18.3% (inactive)
9,COC1=CC(c2ccc[nH]2)=N/C1=C\c1[nH]c(C)c(C(=O)CCCCC(=O)Oc2ccc3c(c2)CCC2C3CC[C@]3(C)[C@@H](O)CC[C@@H]23)c1C (stereo partly specified),10.9% (inactive)
10,Cc1cccc(NC(=O)c2sc3nc4c(cc3c2N)CCC4)c1C,30.6% (inactive)
11,Nc1c(C(=O)Nc2c(Cl)cccc2Cl)sc2nc3c(cc12)CCCCC3,63.4% (inactive)
12,COc1cc(OC)c(C(=O)/C=C/c2ccc(C(F)(F)F)cc2)c(OC)c1,59.7% (inactive)
13,Cn1c(-c2nonc2NC(=O)c2ccc(F)cc2)nc2ccccc21,129% (inactive)
14,CCOC(=O)C1=C(CSC(=S)N(C2CCCCC2)C2CCCCC2)N(C)C(=O)NC1c1ccccc1 (stereo unspecified),62.9% (inactive)
15,COC12CC(=O)C(C(C)=O)=C(O)C1(C)c1c(O)c(C)c(O)c(C(C)=O)c1O2 (stereo unspecified),92.7% (inactive)
16,COc1ccc(C2=CC(c3ccc(Oc4ccnc5cc(Cl)ccc45)c(OC)c3)c3c(nc(OC)[nH]c3=O)N2)cc1 (stereo unspecified),75.2% (inactive)
17,COc1ccc(Cn2cc(COc3cc(/C=C/C(=O)c4cc(OC)c(OC)c(OC)c4)ccc3OC)nn2)cc1,84.9% (inactive)
18,O=C(Nc1ccc(OCc2nnc(-c3ccc(Cl)cc3)o2)c(F)c1)Nc1ccc(Cl)c(Cl)c1,26.3% (inactive)
19,O=C(CNc1ccc(Cl)cc1)Nc1ccc(-c2nc3ccccc3s2)cc1,37.6% (inactive)
